Assay results taken from PubChem BioAssay (Tox21).
Inconclusive results are not listed. Where a call stands in place of a potency, no number is given. The source made the active and inactive calls. Calls follow the shape of the full dose curve.

Experiment: p53 small molecule agonists, cell-based qHTS assay with human liver microsomes (AID 1963577);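 also: p53 response element beta-lactamase reporter cells with liver microsomes plus NADPH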
Conditions: HCT-116 p53RE-bla with human liver microsomes, ratio, 16 h; series mostly up to 66 µM; activation: at the top concentration
Source text: National Center for Advancing Translational Sciences [NCATS]
Division of Preclinical Innovation [DPI]
U.S. Environmental Protection Agency [EPA]
National Institutes of Environmental Health Sciences [NIEHS]
National Toxicology Program [NTP]
U.S. Food and Drug Administration [FDA]
p53, a tumor suppressor protein, is activated following cellular insult, including DNA damage and other cellular stresses. The activation of p53 regulates cell fate by inducing DNA repair, cell cycle arrest, apoptosis, or cellular senescence. The activation of p53, therefore, is a good indicator of DNA damage and other cellular stresses. […] The activation of the reporter gene under culture conditions can be detected by fluorescence intensity.
Tox21 Assay Protocol Summary:
The p53RE-bla cells were dispensed at 4,000cells/3ul/well in 1536-well black-clear bottom plates. After the assay plates were incubated at 37 C, 5% CO2 incubator for 5 hours, 23 nL of compounds dissolved in DMSO, positive controls or DMSO only was transferred to the assay plate. Following compound addition, 3 uL of human liver microsomes (XenoTech, Kansas City, KS) at final concentration of 0.5 mg/mL and 1uL of Beta-Nicotinamide adenine dinucleotide 2-phosphate (NADPH) at final concentration of 0.5 mg/mL were transferred to the assay plate. The plates were incubated at 37 C for 16 hours. 1 uL of LiveBLAzer detection mixture was added to each well and the plates were incubated at room temperature in the dark for 2 h.

| SMILES | Potency | activation |
| --- | --- | --- |
| OC1CCCCC1 | inactive | – |
| O=S(=O)(O)c1ccc2ccccc2c1 | inactive | – |
| C[C@]12CCC(=O)C=C1CC[C@@H]1[C@@H]2C(=O)C[C@@]2(C)[C@H]1CC[C@]2(O)C(=O)CO | inactive | – |
| CCCCCCCCCCCCO | inactive | – |
| CCCCCCCCCCCO | – | -2.6% (inactive) |
| CCc1cccc(O)c1 | inactive | – |
| O=[N+]([O-])C(CO)(CO)CO | inactive | – |
| Cc1ccc(O)cc1 | inactive | – |
| Cc1ccncc1 | inactive | – |
| CCCCNC(=O)NS(=O)(=O)c1ccc(C)cc1 | inactive | – |
| CC(O)CN(CCN(CC(C)O)CC(C)O)CC(C)O (stereo not given) | inactive | – |
| CC(=O)Oc1ccc(C)cc1 | inactive | – |
| CCCCCCCCCCN | inactive | – |
| CCOc1ccc(NC(C)=O)cc1 | inactive | – |
| COCCOCCOC | inactive | – |
| Nc1cc(Cl)c(N)c(Cl)c1 | inactive | – |
| Clc1ccc(Cl)c(Cl)c1Cl | inactive | – |
| C[Si](O[Si](C)(C)C)O[Si](C)(C)C | inactive | – |
| CCCC[P+](CCCC)(CCCC)CCCC | inactive | – |
| CC(=O)[C@@]1(O)CC[C@H]2[C@@H]3C[C@H](C)C4=CC(=O)C=C[C@]4(C)[C@@]3(F)[C@@H](O)C[C@@]21C | inactive | – |

| SMILES | Potency | activation |
| --- | --- | --- |
| COC(=O)c1ccccc1O | inactive | – |
| CC1=NN(c2ccccc2)C(=O)C1 | inactive | – |
| O=C1CCC(N2C(=O)c3ccccc3C2=O)C(=O)N1 (stereo not given) | inactive | – |
| C=CC(C)(C)C | inactive | – |
| CCCOC(=O)c1cc(O)c(O)c(O)c1 | inactive | – |
| CCOC(N)=O | inactive | – |
| CCN(CCN)c1cccc(C)c1 | inactive | – |
| COc1ccc2[nH]cc(CCNC(C)=O)c2c1 | inactive | – |
| C=C(C)C(=O)Nc1ccc(Cl)c(Cl)c1 | inactive | – |
| CC(O)C(=O)O (stereo not given) | inactive | – |
| CC(=O)NS(=O)(=O)c1ccc(N)cc1 | inactive | – |
| O=c1[nH]cc(F)c(=O)[nH]1 | inactive | – |
| O=C(c1ccc(O)cc1)c1ccc(O)cc1O | inactive | – |
| Oc1cccc(O)c1 | inactive | – |
| O=C1C(N(CO)C(=O)NCO)N(CO)C(=O)N1CO (stereo not given) | inactive | – |
| NCCCCCCN | inactive | – |
| [O-]/[N+](=N\O)c1ccccc1 | inactive | – |
| c1ccc2c(c1)Cc1ccccc1-2 | inactive | – |
| NC(=O)c1cccnc1 | inactive | – |
| Cc1cccc(C(=O)O)c1 | inactive | – |
